# Measured values from PubChem BioAssay AID1851 (National Center for Advancing Translational Sciences (NCATS), 2009).
# Screen size: about 16,000 compounds; about 5,800 (36%) were called active. About 23% were inconclusive and are not listed. The call rests on the fitted dose curve; in most records, active means well fitted curve in the direction sought with a large enough effect; inconclusive means small, poorly fitted or top-dose-only effect, or effect the other way; inactive means no such curve, though single readings can be large or run the other way. Some of the results follow.
# Target: Cytochrome P450 2C19 (Homo sapiens) (UniProt P33261)
# Sequence (P33261 whole entry, looked up): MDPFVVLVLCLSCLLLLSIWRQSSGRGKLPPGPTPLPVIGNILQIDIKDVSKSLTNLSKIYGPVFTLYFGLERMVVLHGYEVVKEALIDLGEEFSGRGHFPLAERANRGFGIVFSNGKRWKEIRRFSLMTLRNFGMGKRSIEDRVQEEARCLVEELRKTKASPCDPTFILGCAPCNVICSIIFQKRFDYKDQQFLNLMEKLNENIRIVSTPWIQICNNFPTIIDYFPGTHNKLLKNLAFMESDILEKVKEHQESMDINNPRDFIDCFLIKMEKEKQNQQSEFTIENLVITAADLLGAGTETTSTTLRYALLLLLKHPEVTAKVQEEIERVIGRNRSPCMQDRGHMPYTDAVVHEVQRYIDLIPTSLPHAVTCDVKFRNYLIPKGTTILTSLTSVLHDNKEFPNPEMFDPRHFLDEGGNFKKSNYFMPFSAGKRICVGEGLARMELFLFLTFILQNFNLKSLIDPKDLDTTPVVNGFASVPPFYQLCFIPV
# Assay: Cytochrome panel assay with activity outcomes
# Conditions: recombinant CYP, pro-luciferin dealkylation, luminescence, p450-cyp2c19; series mostly up to 57.1 µM
# On the % scale 0 is the no-effect control and ±100 the full control effect.
Structure (SMILES),"activity, negative = inhibition",AC50
CC(C)NC(=O)COC(=O)c1cc(=O)[nH]c2ccccc12,–,inactive
CN1CCN(c2nc3c(c(=O)n(C)c(=O)n3C)n2C)CC1,-9.69% [at 11.4 µM] (inactive),–
CCN(CC)CCOC(=O)[C@@H](Cc1cccc2ccccc12)C[C@@H]1CCCO1,–,inactive
C[C@@]12CC3CC(N)(C1)C[C@@](C)(C3)C2,–,inactive
COc1ccc2c(c1)C(c1ccc([N+](=O)[O-])cc1)=NNC(c1ccco1)=N2,–,7.08 µM (active)
CC1(C)C2([N+](=O)[O-])CN3CC1([N+](=O)[O-])CN(C2)C31CCCC1,–,inactive
CN(C)C(=O)c1ccc(-c2cncnc2Nc2ccccc2)cc1,–,inactive
Oc1cc(O)c2c(c1)O[C@H](c1ccc(O)c(O)c1)[C@H](O)C2,–,inactive
Cn1c(=O)n(CC#N)c2ccccc21,–,inactive
COc1ccc(NS(=O)(=O)c2cc(-c3nnnn3C)ccc2OC)cc1,–,14.1 µM (active)
O=C(NC(NCc1ccccc1)C(Cl)(Cl)Cl)c1cccnc1 (stereo unspecified),–,4.47 µM (active)
O=C(COc1cccc2ccccc12)NNC(=O)c1cccs1,–,10 µM (active)
COC(=O)[C@@]1(Cc2ccccc2)[C@H]2c3cc(C(=O)N(C)C)n(Cc4c(CO)[nH]cc(C)c4=O)c3C[C@H]2CN1C(=O)c1ccccc1,–,3.16 µM (active)
CC(C)(Oc1ccc([C@@H]2CC2(Cl)Cl)cc1)C(=O)O,–,inactive
CCCCC1(C)OC(=O)C(=Cc2ccc(N(CC)CC)cc2)C(=O)O1 (stereo unspecified),–,10 µM (active)
CC1(C)S[C@@H]2[C@H](NC(=O)[C@@H](N)c3ccc(O)cc3)C(=O)N2[C@H]1C(=O)O,–,inactive
Cc1ccccc1NC(=O)c1cccc2nc3ccccc3nc12,–,3.55 µM (active)
CC(=O)Nc1nnc(SCc2ccc(F)cc2)s1,–,8.91 µM (active)
CNc1nc(-c2cccc(NS(C)(=O)=O)c2)nc2ccccc12,–,inactive
CCCCOC(=S)NC(=O)c1sc2ccccc2c1Cl,–,0.794 µM (active)
COc1ccccc1N1CCN(C[C@@H](C(=O)NC(C)(C)C)c2ccccc2)CC1,–,inactive

Structure (SMILES),"activity, negative = inhibition",AC50
O=C(Cc1ccccc1)NC1CCN(S(=O)(=O)c2ccc(C(=O)O)cc2)CC1,–,inactive
CCOc1cc(C)ccc1OCc1nnc(SCC(=O)c2cccc([N+](=O)[O-])c2)n1C,–,14.1 µM (active)
CC(=O)Nc1ccc(NC(=O)CSc2ncnn2-c2ccccc2)cc1,–,25.1 µM (active)
COc1ccc(C)cc1NC(=O)c1cc2cc3ccc(C)cc3nc2o1,–,inactive
Cc1ccc(NC(=O)CN2CCC(NC(=O)Cc3ccccc3)CC2)cc1C,–,0.0178 µM (active)
Cc1cccc([C@@H]2CN(C)CCc3c2cc(O)c(O)c3Cl)c1,–,inactive
Cn1c(=O)c(-c2ccccc2)nc2cnc(Oc3ccccc3)nc21,–,inactive
CN(C)CCCc1c2ccccc2nc2ccc(Cl)cc12,7.79% [at 11.4 µM] (inactive),–
Cc1cc(C2C(C#N)=C(N)Oc3n[nH]c(C)c32)c(C)s1 (stereo unspecified),–,11.2 µM (active)
CCOc1cc(/C=N/NC(=O)COc2cccc(C)c2)ccc1OC(=O)c1cccs1,–,8.91 µM (active)
Cc1c(C)c2c(C)[nH]nc2oc1=O,–,17.8 µM (active)
CC1(C)CC(=O)C(C(C#Cc2ccccc2)C2=C(O)CC(C)(C)CC2=O)=C(O)C1,–,4.47 µM (active)
CCOC(=O)c1ccccc1Oc1c(F)c(F)nc(NCCO)c1F,–,2.51 µM (active)
c1nc(NCCN2CCOCC2)c2cc(-c3ccoc3)ccc2n1,–,inactive
O=C(c1csnn1)N1CCC2(CC1)CCN(c1ccccn1)CC2,–,inactive
COCCN(C(=O)Nc1ccc(OC)cc1OC)C1CCN(C(C)=O)CC1,–,inactive
CNCC[C@H](Oc1ccccc1OC)c1ccccc1,–,inactive
O=c1c(-c2ccc(F)cc2)nc2cnc(N3CCNCC3)nc2n1Cc1cccs1,–,15.8 µM (active)
O=C(Nc1ccccc1)N1CC[C@@]2(CCCN(C(=O)c3cnccn3)C2)C1,–,inactive
O=c1ccc2cc(O)c(O)cc2o1,–,inactive
CC(CO)(CO)N=Cc1cc(I)cc(I)c1O,-13.1% [at 11.4 µM] (inactive),–

Structure (SMILES),"activity, negative = inhibition",AC50
Cc1ccc(-c2n[nH]c(=S)n2/N=C/c2cccn2C)cc1,–,14.1 µM (active)
Cc1ccccc1S(=O)(=O)c1c(C)cc(-c2ccccc2)[nH]c1=O,–,inactive
Cc1cccc(CNc2ccnc(-c3ccccc3CN(C)C)n2)c1,–,inactive
CNC(=O)/C(C#N)=c1\s/c(=C/C(=O)OC)c(=O)n1-c1ccccc1,–,5.01 µM (active)
COc1ccc(C=NC(CO)C(O)c2ccc([N+](=O)[O-])cc2)cc1 (stereo unspecified),–,inactive
O=C(c1ccncc1)N1CCC2(CC1)CN(C(c1ccccc1)c1ccccc1)C2,–,inactive
O=C(O)[C@H](CCc1ccccc1)N1C(=O)c2ccccc2C1=O,-17.1% [at 11.4 µM] (inactive),–
COC(=O)[C@@]1(Cc2ccc(F)cc2)[C@H]2c3cc(C(=O)N4CCCC4)n(CCc4c[nH]c5ccccc45)c3C[C@H]2CN1C(=O)c1ccccc1,–,10 µM (active)
C[C@@H](C(=O)Nc1ccc2ccccc2c1)[C@@H]1C[C@@]1(C)[C@@H](NS(=O)(=O)c1ccc2ccccc2c1)c1ccccc1,–,inactive
COCCN(C(=O)c1ccco1)c1nnc(-c2ccc(OC)cc2)s1,–,15.8 µM (active)
C=CCNC(=O)c1ccc(Cn2c(=S)[nH]c3cc4c(cc3c2=O)OCO4)cc1,–,inactive
CCc1nnc2sc(-c3ccc(NC(=O)c4ccco4)cc3)nn12,–,28.2 µM (active)
CC=C(/C(=C/C)c1ccc(O)cc1)c1ccc(O)cc1,–,3.16 µM (active)
CC(C)(C)N1C(=O)[C@H]2[C@H]3[C@H](O)[C@H](O)C/C(=N/NC(=O)OCc4ccccc4)[C@H]3CC[C@@H]2C1=O,41% [at 11.4 µM] (inactive),–
CCC(=O)NC(=S)N1CCN(c2ccc([N+](=O)[O-])cc2Cl)CC1,–,2.82 µM (active)
COc1ccc(S(=O)(=O)NCCC(=O)NCc2ccc(F)cc2)cc1,–,inactive
Cc1nc2cnc(Oc3cccc(Cl)c3)nc2n(C[C@H]2CCCO2)c1=O,–,inactive
Cc1ccc2ccccc2c1CSc1nc(N)nc2c1ncn2CC(C)C,–,3.98 µM (active)
CCN1CCN(CCCNC(=O)c2cc3cc4ccc(OC)cc4nc3o2)CC1,–,inactive
